A word on the inhibition: it is the relative decrease from the control value, in per cent.

A number with no mark means an inactive call. The list shows a part of the results. The source made the active and inactive calls. Unless noted, no stated cut-off is given here; in the data, active means inhibition above about 36%; inactive means the rest.

For 68 compounds, inhibition results are on record in PubChem BioAssay.

Experiment [1] relates to transactivating tegument protein VP16 (Human herpesvirus 1). Nature of the experiment: compounds suppressing VP16-driven luciferase signal – cell-based, luminescence, single concentration, counter-screen for SRC2 inhibitor project (AID 652007). Particulars: cell-based VP16 transactivation luciferase reporter, at 8.9 µM, hits give high values. (A counterscreen serves to expose hits that act by an unwanted route or on another target.)

The target in experiment [2] is Nuclear receptor coactivator 2 (Homo sapiens) (UniProt Q15596). As to the kind of experiment: inhibition of GAL4-SRC2 driven luciferase expression – cell-based, luminescence, HEK293, triplicate, confirmation (AID 652008;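 active means mean inhibition above 46.5%, the solvent-only control mean plus 3 SD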;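 further: 0% = DMSO-treated cells and 100% = Gossypol at 36 µM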). The settings on record: HEK293 GAL4-SRC2 luciferase reporter, at 8.9 µM, hits give high values. A general note: In a reporter assay the amount or activity of a reporter protein is the signal.
Chain of Nuclear receptor coactivator 2 (Homo sapiens) (Q15596 whole entry, looked up, the tested form may be a part): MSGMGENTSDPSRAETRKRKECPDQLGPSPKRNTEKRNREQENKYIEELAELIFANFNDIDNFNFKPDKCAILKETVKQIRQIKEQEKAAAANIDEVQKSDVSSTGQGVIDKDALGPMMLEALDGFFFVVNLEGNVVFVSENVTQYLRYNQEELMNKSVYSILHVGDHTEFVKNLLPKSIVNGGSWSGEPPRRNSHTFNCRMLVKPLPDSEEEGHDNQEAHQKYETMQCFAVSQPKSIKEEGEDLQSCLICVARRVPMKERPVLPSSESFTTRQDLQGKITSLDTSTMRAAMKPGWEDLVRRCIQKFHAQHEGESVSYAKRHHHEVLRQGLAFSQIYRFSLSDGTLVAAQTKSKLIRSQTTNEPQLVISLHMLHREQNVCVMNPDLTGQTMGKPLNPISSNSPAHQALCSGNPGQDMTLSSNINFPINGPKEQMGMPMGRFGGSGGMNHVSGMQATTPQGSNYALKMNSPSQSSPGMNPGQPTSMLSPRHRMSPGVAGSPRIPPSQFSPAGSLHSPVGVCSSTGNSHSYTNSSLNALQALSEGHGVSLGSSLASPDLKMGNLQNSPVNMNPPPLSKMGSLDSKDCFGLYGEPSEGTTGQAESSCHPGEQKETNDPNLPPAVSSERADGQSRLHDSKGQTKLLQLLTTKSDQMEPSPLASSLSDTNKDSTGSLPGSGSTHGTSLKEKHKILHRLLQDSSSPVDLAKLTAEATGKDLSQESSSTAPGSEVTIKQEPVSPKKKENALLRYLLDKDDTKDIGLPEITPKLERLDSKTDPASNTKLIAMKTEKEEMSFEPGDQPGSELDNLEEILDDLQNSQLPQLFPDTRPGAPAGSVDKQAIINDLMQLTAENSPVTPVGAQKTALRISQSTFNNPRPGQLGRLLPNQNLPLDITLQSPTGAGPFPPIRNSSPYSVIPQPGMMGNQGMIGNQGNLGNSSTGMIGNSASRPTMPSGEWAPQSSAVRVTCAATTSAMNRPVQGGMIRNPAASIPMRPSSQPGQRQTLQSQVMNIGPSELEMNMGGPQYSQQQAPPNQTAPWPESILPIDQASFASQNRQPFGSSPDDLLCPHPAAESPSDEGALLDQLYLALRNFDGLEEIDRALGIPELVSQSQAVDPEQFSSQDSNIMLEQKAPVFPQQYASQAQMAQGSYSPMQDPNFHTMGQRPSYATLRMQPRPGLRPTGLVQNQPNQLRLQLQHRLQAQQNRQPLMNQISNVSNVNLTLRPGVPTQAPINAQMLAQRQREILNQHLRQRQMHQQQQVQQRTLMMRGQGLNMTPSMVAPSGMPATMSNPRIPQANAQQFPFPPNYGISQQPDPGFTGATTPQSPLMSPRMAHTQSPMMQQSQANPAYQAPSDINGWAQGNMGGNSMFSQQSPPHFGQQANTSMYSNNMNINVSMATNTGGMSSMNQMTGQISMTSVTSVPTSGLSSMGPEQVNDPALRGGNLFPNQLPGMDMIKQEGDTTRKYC

Experiment [3] is described as follows: VP16-driven transactivation reporter suppression – cell-based, luminescence, HEK293, counter-screen for COUP-TFII antagonist project (AID 687007; in the data active means inhibition above about 13%). The settings on record: HEK293 Gal4-VP16 luciferase reporter, at 8.5 µM, hits give high values.
Experiment [4] has as its target COUP transcription factor 2 (Homo sapiens) (UniProt P24468). Nature of the experiment: retest of COUP-TFII reporter suppressors – cell-based, luciferase reporter, HEK293, triplicate, confirmation (AID 687008;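 active means mean inhibition over three repeats above a set limit taken from the earlier primary screen, cut at about 38% in these data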;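 further: 100% = cells given the luciferase reporter alone without the COUP-TF2 vector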). The settings on record: HEK293 NGFI-A luciferase reporter, luminescence; at 8.5 µM; hits give high values.
Experiment [5] can be described thus: BSA probe fluorescence interference – biochemical, TAMRA-labeled BSA, counter-screen for TCR-CD3 interaction inhibitor project (AID 652035; in the data active means inhibition above about 23%;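 further: 0% = buffer low control and 100% = reference high control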). Particulars: TAMRA-labeled BSA probe fluorescence counterscreen; at 9.4 µM; hits give high values.
For experiment [6], the system named is T-cell receptor (TCR)-CD3 interaction, human. As to the kind of experiment: blockers of TCR binding to CD3 – biochemical, fluorescence, TAMRA-labeled TCR probe, confirmation (AID 652036; in the data active means inhibition above about 19%). The settings on record: TAMRA-labeled TCR probe fluorescence binding assay; at 9.4 µM; hits give high values.

Chain of COUP transcription factor 2 (Homo sapiens) (P24468 whole entry, looked up): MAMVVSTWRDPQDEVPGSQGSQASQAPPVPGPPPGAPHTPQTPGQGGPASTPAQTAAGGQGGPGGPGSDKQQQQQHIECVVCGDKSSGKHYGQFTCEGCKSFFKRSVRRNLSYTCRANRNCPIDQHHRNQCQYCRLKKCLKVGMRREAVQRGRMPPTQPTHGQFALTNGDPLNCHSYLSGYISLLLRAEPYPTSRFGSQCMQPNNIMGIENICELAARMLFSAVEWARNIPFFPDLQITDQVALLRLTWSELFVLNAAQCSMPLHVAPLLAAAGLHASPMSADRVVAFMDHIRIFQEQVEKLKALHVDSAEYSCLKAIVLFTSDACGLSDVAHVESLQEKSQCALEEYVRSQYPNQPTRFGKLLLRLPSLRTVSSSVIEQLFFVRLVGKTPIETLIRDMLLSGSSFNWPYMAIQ

Consider `O=C(Cc1ccc(Cl)cc1)NCCc1cnc[nH]1`, for which the inhibition in experiment [1] was -16.2%; in experiment [2], -12.5%.
In the case of `COc1ccc(OC)c(NC(=O)c2cc(-c3cc(F)ccc3OCC3CCCO3)n[nH]2)c1` (centres undefined), the inhibition was 1.64% in experiment [1], -1.6% in experiment [2], 3.7% in experiment [3] and -6.7% in experiment [4].
Take `CC(C)c1nnc(NC(=O)c2nc(S(=O)(=O)Cc3ccccc3F)ncc2Cl)s1`: the values for the inhibition in experiment [1] and in experiment [2] were 16.4% and 48% (active), respectively.
As for `CC(=O)NN1C(=O)/C(=C\c2ccc(Br)o2)SC1=S`, the inhibition is 14.8% in experiment [1] and 19.2% in experiment [2].
Regarding `C=CS(=O)(=O)N(Cc1nnn(Cc2ccccc2)c1Br)[C@H](C(=O)OC)C(C)C`, the inhibition was 18.8% in experiment [1] and 27.4% in experiment [2].
The matching figures for `O=[N+]([O-])c1ccc(S(=O)(=O)c2ccccc2)nc1`: 51.9% (active) and 36%.
The matching figures for `COc1ccc(OC)c(NC(=O)C(C)OC(=O)c2cc3ccccc3[nH]2)c1` (centres undefined): -2.68% and 17.6%.
As to `COc1ccc(CC(=O)NNC(=O)c2ccc(Br)o2)cc1`, the results for the inhibition in experiment [1] and in experiment [2] were -9.53% and -27.1%, respectively.
Consider `COC(=O)c1cnn(-c2ccc(Cl)cc2)c1/C=N/NC(N)=S`, for which the inhibition in experiment [1] is 22%; in experiment [2], 34.7%.
As to `Cc1ccc([C@@H]2CC=C(C(=O)O)[C@H](c3ccccc3)N2S(=O)(=O)c2ccccc2C)cc1`, the values for the inhibition in experiment [1] and in experiment [2] were 0.1% and -13%, respectively.
The matching figures for `CC(C)[C@H](CO)Nc1nc(NCc2ccc(S(N)(=O)=O)cc2)c2ncn(C(C)C)c2n1`: 14.3% and 37.8%.
In the case of `O=C(CCl)N(c1ccccc1)c1ccccc1`, the inhibition in experiment [1] is 9.78%; in experiment [2], 44.2%.
The matching figures for `CN(C)c1ccc(CCc2ccc(N)cc2)cc1`: 12.3% and 57.2% (active).
The matching figures for `CC1=CC(C)(C)Nc2ccc(OC(=O)c3cccnc3)cc21`: -32.4% and 39.7%.
The matching figures for `c1ccc(-n2nnnc2Oc2ccc(-n3ccnc3)cc2)cc1`: -16.2% and 1.01%.
Regarding `Cn1cc(S(=O)(=O)Nc2ccc3c(c2)OCCO3)cn1`, the inhibition was -16% in experiment [1] and 32.5% in experiment [2].
The matching figures for `Cc1cc(C(=O)COC(=O)c2ccc(O)cc2O)c(C)n1-c1ccc(OC(F)F)cc1`: 12.6% and 35.1%.
The matching figures for `Cc1nc(SCCC(=O)O)c2cc(-c3ccccc3)sc2n1`: 48.6% (active) and 80.1% (active).
With `COc1ccccc1N(CC(=O)N/N=C(\C)c1ccccc1O)S(=O)(=O)c1ccc(C)cc1`, the inhibition in experiment [1] was 12.9%; in experiment [2] it was 25.4%; in experiment [5], -17.6%; in experiment [6], 14.3%.
In the case of `O=C(O)/C=C/C(=O)N(CC1CCCO1)C1CC(=O)N(c2c(Cl)cccc2Cl)C1=O` (centres undefined), the inhibition in experiment [1] is -22.7%; in experiment [2] it was -29.3%.
The matching figures for `CN1CCN(c2ccc(NC(=O)c3cc(S(N)(=O)=O)ccc3N3CCOCC3)cc2)CC1`: -1.08% and -8.5%.
For `O=C(c1ccco1)N1CCN(C(=O)N2c3ccccc3Sc3ccccc32)CC1`, the results for the inhibition in experiment [1] and in experiment [2] were 6.34% and 14.1%, respectively.
The matching figures for `O=C(NCc1cccnc1)c1cc(Sc2ccc(F)cc2F)nc2ccccc12`: 3% and 16.4%.
The matching figures for `O=C1CSC(c2ccc([N+](=O)[O-])cc2)N1c1ccc(O)cc1` (centres undefined): 5.23% and -13.8%.
The matching figures for `CCNC(=O)NC(=O)COC(=O)CCCSc1nc2ccccc2s1`: 5% and 24.9%.
With `Cc1onc(-c2ccccc2Cl)c1C(=O)N1CCC(Cc2ccccc2)CC1`, the inhibition in experiment [1] was 9.05%; in experiment [2] it was 10.1%.
The matching figures for `COC(=O)Cc1ccc(NC(=O)c2ccccc2Cl)cc1`: -35.8% and 8.14%.
The matching figures for `Cc1ccc(NC(=O)C2CCN(C(=O)c3ccccc3C)CC2)nc1`: -5.97% and -11.5%.
Consider `O=C(N/N=C/c1ccc(O)cc1)c1[nH]c2ccc(Br)cc2c1-c1ccccc1`, for which the figures for the inhibition in experiment [1] and in experiment [2] were -15.2% and -7.94%, respectively.
The matching figures for `COc1cc(-c2nnc(-c3cc(-c4ccccc4)nc4ccccc34)o2)cc(OC)c1OC`: -13.1% and -5.55%.
The matching figures for `Cc1cc(NC(=O)c2ccccc2)c(Cl)cc1N`: 25.4% and 52.1% (active).
The matching figures for `O=C(Cc1coc2cc3c(cc12)CCC3)OCC(=O)N1CCCC1=O`: 16.3% and 38.7%.
As for `Cc1nc(N/N=C/c2ccccn2)sc1C`, the inhibition in experiment [1] was 29.8%; in experiment [2] it was 60.2% (active).
The matching figures for `O=C(c1ccccc1Nc1ccc(SC(F)F)cc1)N1CCCCCC1`: 2.12% and 4.87%.
The matching figures for `COc1ccc(C(=O)N/N=C\c2coc3ccc(Cl)cc3c2=O)cc1`: 3.52% and 5.31%.
The matching figures for `CCN(CC)CCNC(=O)c1ccc(NC(=O)c2ccc(S(=O)(=O)N3CCCC3)cc2)cc1`: -4.61% and -8.26%.
As for `c1ccc(C2=Nn3c(nnc3-c3ccncc3)SC2)cc1`, the inhibition in experiment [1] was -2.29%; in experiment [2], 34.6%.
Turning to `Cc1ccc([N+](=O)[O-])cc1N(CC(=O)Nc1ccc(S(=O)(=O)Nc2cccc(C(F)(F)F)c2)cc1)S(C)(=O)=O`, the inhibition in experiment [1] was -13.7%; in experiment [2] it was -3.19%.
For the compound `O=S(=O)(O)c1cc2onnc2c2ccccc12`, the results for the inhibition in experiment [5] and in experiment [6] were 11% and 4.6%, respectively.
Regarding `CNC(=S)NNC(=O)c1cccn(Cc2ccccc2)c1=O`, the inhibition in experiment [5] was 4.48%; in experiment [6] it was 46.7% (active).
With `Oc1ccc(N=Cc2c(O)ccc3ccccc23)cc1`, the values for the inhibition in experiment [5] and in experiment [6] were -3.16% and 4.09%, respectively.
With `O=S1(=O)c2c(cccc2N2CCCC2)O[C@H](COCc2ccccc2)CN1C1CC1`, the inhibition in experiment [5] is -4.17%; in experiment [6], 1.77%.
The matching figures for `COc1cc(C(=O)NCC2(c3ccccc3)CCCC2)ccc1OC(C)C`: 1.07% and 2.19%.
Consider `COc1ccc(/C=C2/SC(=O)N(CCCCCC(=O)Nc3ccccc3C(=O)O)C2=S)cc1`, for which the inhibition in experiment [1] is 53.8% (active); in experiment [2] it was 63.9% (active); in experiment [3], 29.6% (active); in experiment [4] it was 17.7%.
The matching figures for `CC[C@@H](C)[C@H](NC(=O)CCc1c(C)c2cc3c4c(oc3c(C)c2oc1=O)CCCC4)C(=O)O`: 40.8% (active), 59.5% (active), 22.3% (active) and 24.8%.
`CCOCC(=O)NCc1ccc2c(c1)cc(C)n2C`: the inhibition in experiment [5] is 6.46%; in experiment [6] it was 6.18%.
For `O=C(Nc1cccc(-c2nc3ccccc3[nH]2)c1)c1ccc(C(=O)Nc2cccc(-c3nc4ccccc4[nH]3)c2)cc1`, the inhibition in experiment [5] is 9.76%; in experiment [6], 10.8%.
The matching figures for `C/C=C/C=C/C(=O)O`: 3.35% and 6.03%.
The matching figures for `COc1ccc(Br)cc1C(=O)NC(=S)Nc1cc(-c2nc3ccccc3[nH]2)ccc1C`: 17.9% and 34.4% (active).
The matching figures for `Cc1ccc(-c2nn(-c3ccccc3)cc2/C=C/C(=O)Nc2cccc(S(N)(=O)=O)c2)cc1`: 26.6% (active) and 48.1% (active).
`CNS(=O)(=O)c1ccc2c(c1)[nH]c(=S)n2C`: the inhibition in experiment [5] and in experiment [6] was 10.3% in each case.
Turning to `COc1ccc(CC(=O)N/N=C/c2cc([N+](=O)[O-])cc(Br)c2O)cc1`, the inhibition in experiment [5] is -11.9%; in experiment [6], 40% (active).
The matching figures for `C=CCn1c(=O)c(C(=O)Nc2ncccc2O)c(O)c2ccccc21`: -7.93% and 16.6%.
As to `Cc1cc(C(=O)CCC(=O)NNC(=O)c2ccccc2O)c(C)s1`, the figures for the inhibition in experiment [5] and in experiment [6] were -14.4% and 11.4%, respectively.
Regarding `CN1OC[C@@H]2CN(S(=O)(=O)c3cccc(C(F)(F)F)c3)[C@H](c3ccc(-c4cc5ccccc5o4)cc3)C[C@@H]21`, the inhibition in experiment [1] was 3.18%; in experiment [2], 46.3%; in experiment [3], -5.07%; in experiment [4], 0.77%.
In the case of `O=C1C(Cc2ccc(O)cc2)NC(=S)N1Cc1ccccc1` (centres undefined), the inhibition was -2.95% in experiment [5] and -0.37% in experiment [6].
In the case of `O=C1NC[C@@H](Cc2ccc(O)cc2)N(CCc2cccc(F)c2)C1=O`, the inhibition in experiment [1] was -20.2%; in experiment [2], -26.9%; in experiment [3], 4.3%; in experiment [4], 5.14%.
For the compound `COc1ccc(/C(=N\O)c2nccc3cc(OC)c(OC)cc23)cc1OC`, the inhibition in experiment [5] was -7.63%; in experiment [6], 15.5%.
The matching figures for `O=C(N/N=C/c1ccco1)c1ccc(C(=O)N/N=C/c2ccco2)o1`: -19.7% and 28.2% (active).
The matching figures for `COc1ccccc1C(=O)NNC(=O)c1ccc(NC(=O)c2ccccc2)cc1`: -8.35% and 35.5% (active).
Take `C[C@H]1CCC/C=C/C(=O)c2c(O)cc(O)cc2CC(=O)O1`: the inhibition in experiment [1] is 41.5% (active); in experiment [2] it was 55.5% (active); in experiment [3] it was 49.3% (active); in experiment [4] it was -1.02%.
On to `CCOc1ccc(-n2c(O)c(/C=N/Nc3nnc(C)c(=O)[nH]3)c3ccccc3c2=O)cc1`, for which the inhibition in experiment [5] was -21.4%; in experiment [6] it was 26% (active).
The matching figures for `Cc1ccc(O)c(/C=N/NC(=O)COc2ccc3c(C)cc(=O)oc3c2)c1`: -10.9% and 46.1% (active).
The matching figures for `Cc1cc2nc3c(=O)[nH]c(=O)nc-3n(C[C@H](O)[C@H](O)[C@H](O)CO)c2cc1C`: 50.4% (active) and 33.3% (active).
The matching figures for `COc1ccc(-c2c(-c3cc(OC)cc(OC)c3)n(C)c3ccc(-c4ccn[nH]4)cc23)cc1`: 1.44% and -1.35%.
As to `Cc1ccc2nc(-c3ccc(Br)cc3)cn2c1`, the inhibition in experiment [1] is 9.32%; in experiment [2] it was 78.4% (active); in experiment [3] it was -12.3%; in experiment [4], 19.1%.
On to `CCC(=O)NC(=S)Nc1ccc(NC(=O)c2ccco2)c(Cl)c1`, for which the inhibition was 3.69% in experiment [5] and 13.4% in experiment [6].
`O=C(c1c(F)cccc1F)N1CCN(S(=O)(=O)c2ccc3c(c2)OCCO3)CC1`: the inhibition is -6.59% in experiment [1], 23.6% in experiment [2], -10.6% in experiment [3] and 23.4% in experiment [4].
